Molecules are shown by their SMILES. Results with a measured potency or affinity are listed apart. The source made the active and inactive calls.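 How the source made its calls: active means every replicate test called active, each showing a drop in signal with a fitted potency within twice the top tested dose; inconclusive means tests disagree, or fits are weak, flat midrange or poor; inactive means every test flat, rising or fitted past the limit.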

The nature of this assay: A549 cell cytotoxicity, dose response, cytotoxicity control, CellTiter-Glo luminescence, dry powder, set 18 (AID 1117290). As to conditions: A549 viability, CellTiter-Glo ATP luminescence, 72 h; series mostly up to 26 µM. (In ATP-based viability assays light output follows the ATP content of the culture.)
Take `CC(=O)N1CCN(C(=O)C2(NC(=O)Nc3ccc(C(F)(F)F)cc3)CCCCC2)CC1`: the compound was called inactive. In the case of `COc1ccc(C(=O)Nc2cc(F)ccc2N2CCCCC2)cc1S(=O)(=O)O` it was “inactive”; in that of `N#Cc1ccc(S(=O)(=O)Nc2cc(C(F)(F)F)ccc2N2CCCCC2)cc1`, “inactive”; in that of `COc1ccc(C(=O)O)cc1S(=O)(=O)Nc1cc(C(F)(F)F)ccc1N1CCOCC1`, “inactive”. Consider `O=S(=O)(Nc1cc(C(F)(F)F)ccc1N1CCCCC1)c1cc(Cl)cc(Cl)c1`, for which the compound was called inactive.

As to `COc1ccc(C(=O)O)cc1S(=O)(=O)Nc1cccc(N2CCCCC2)c1C(F)(F)F`, the outcome was inactive. Regarding `O=S(=O)(O)c1ccc(N2N=C(c3ccccc3)CC2c2ccccc2)cc1` (stereo unspecified), the call was inactive. With `CC(=O)N1CCN(C(=O)C2(NC(=O)Nc3ccccc3)CCCC2)CC1`, the result was inactive.

In the case of `COc1cccc(NC(=O)NC2(C(=O)N3CCN(C(C)=O)CC3)CCCCC2)c1`, the compound was called inactive.

`CC(=O)N1CCN(C(=O)C2(NC(=O)Nc3ccc(C(C)C)cc3)CCCC2)CC1`: the outcome was inactive. For `CC(=O)N1CCN(C(=O)C2(NC(=O)Nc3ccccc3F)CCCCC2)CC1`, the compound was called inactive.

Turning to `COc1ccc(C(=O)Nc2ccccc2N2CCCCC2)cc1S(=O)(=O)O`, the compound was classed as inactive. Consider `COc1ccc(C(=O)O)cc1S(=O)(=O)Nc1cc(C(F)(F)F)ccc1N1CCN(C(C)=O)CC1`, for which the result was inactive. As to `COc1ccc(C(=O)O)cc1S(=O)(=O)Nc1ccc(N2CCCCC2)cc1C(F)(F)F`, the outcome was inactive. As to `O=S(=O)(Nc1cc(C(F)(F)F)ccc1N1CCCCC1)c1ccc(-c2ccccc2)cc1`, the compound was classed as inactive. In the case of `CC(=O)N1CCN(C(=O)C2(NC(=O)Nc3ccc(F)cc3)CCCC2)CC1`, the result was inactive. Turning to `O=S(=O)(Nc1cc(C(F)(F)F)ccc1N1CCCCC1)c1ccccc1`, the result was inactive. Take `O=S(=O)(Nc1cc(C(F)(F)F)ccc1N1CCCCC1)c1ccc(C(F)(F)F)cc1`: the result was inactive. Consider `COc1ccc(C2=NN(c3ccc(C(=O)O)cc3)C(c3ccc(OC)c(OC)c3)C2)cc1` (stereo unspecified), for which the compound was classed as inactive. On to `COc1ccc(C(=O)Nc2cccc(C(F)(F)F)c2)cc1S(=O)(=O)O`, for which the call was inactive. With `O=S(=O)(Nc1cc(C(F)(F)F)ccc1N1CCCCC1)c1ccc(Cl)cc1`, the outcome was inactive. Take `O=C(Nc1cc(C(F)(F)F)ccc1N1CCCCC1)c1ccc(S(=O)(=O)O)cc1`: the compound was called inactive.

As for `COc1ccc(C(=O)Nc2cc(C)ccc2N2CCCCC2)cc1S(=O)(=O)O`, the compound was called inactive. `COc1ccc(C(=O)O)cc1S(=O)(=O)N1CCN(c2ccc(C(F)(F)F)cc2N)CC1`: the compound was called inactive.

Turning to `CC(=O)N1CCN(C(=O)C2(NC(=O)Nc3ccc(C(C)C)cc3)CCCCC2)CC1`, the call was inactive. As to `CC(=O)N1CCN(C(=O)C2(NC(=O)NC(C)(C)C)CCCCC2)CC1`, the outcome was inactive.
